{"source": "PubChem BioAssay (EPA / NIEHS)", "note": "Results filed as inconclusive are left out. Calls of active or inactive are those of the source. How the source made its calls: active means hit-call score of the fitted dose curve at least 0.9, where 1 is the maximum; inconclusive means response in the unintended direction; inactive means score below 0.9.", "data": [{"system": "not listed separately", "assay": "TOX21_p53_BLA_p3_viability: Viability Assessment in the Tox21 HCT-116 p53 Agonism Beta-lactamase Assay, Phase 3 (AID 2283593);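 further: cells exposed to compound for 16 h before reading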", "outline": "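HCT116 cells, 4000/well, dosed 5 h after plating by pin transfer (217-fold dilution from DMSO stock) and incubated 16 h at 37C, 5% CO2. Viability read as ATP luminescence with CellTiter-Glo after 30 min at room temperature.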", "values": [{"compound": "Nc1cc(C(=O)O)c(O)c(S(=O)(=O)O)c1", "outcome": "inactive"}, {"compound": "Cc1cccc(C)c1NC(=O)NC1=CCCN1C", "outcome": "inactive"}, {"compound": "CCC(=O)Nc1ccc(O)cc1", "outcome": "inactive"}, {"compound": "N[C@@H](C(=O)N[C@@H]1C(=O)N2C(C(=O)O)=C(Cl)CC[C@H]12)c1ccccc1", "outcome": "inactive"}, {"compound": "O=C(Oc1ccccc1C(=O)O)c1ccccc1O", "outcome": "inactive"}, {"compound": "Cc1scc2c1N(C(=O)CN1CCN(C)CC1)c1ccccc1NC2=O", "outcome": "inactive"}, {"compound": "NC(CO)C(=O)NNCc1ccc(O)c(O)c1O", "note": "(centres undefined)", "outcome": "inactive"}, {"compound": "Oc1ccc(C(O)CNCCCCCCNCC(O)c2ccc(O)c(O)c2)cc1O", "note": "(centres undefined)", "outcome": "inactive"}, {"compound": "NCC1CCC(C(=O)Oc2ccc(CCC(=O)O)cc2)CC1", "note": "(centres undefined)", "outcome": "inactive"}, {"compound": "C=CCCCCCC", "outcome": "inactive"}, {"compound": "CC1(C)O[C@@H]2C[C@H]3[C@@H]4CCC5=CC(=O)CC[C@]5(C)[C@@]4(F)[C@@H](O)C[C@]3(C)[C@]2(C(=O)CCl)O1", "outcome": "inactive"}, {"compound": "O=C1c2ccccc2C(=O)N1CO", "outcome": "inactive"}, {"compound": "COc1cc(C(=O)N2CCCCCCC2)cc(OC)c1OC", "outcome": "inactive"}, {"compound": "CCN1CCCC1CNC(=O)c1cc(S(N)(=O)=O)ccc1OC", "note": "(centres undefined)", "outcome": "inactive"}, {"compound": "CN(C)CCC(O)(c1ccccc1)c1ccccc1Cl", "note": "(centres undefined)", "outcome": "inactive"}, {"compound": "Cc1cc(N)c(S(=O)(=O)O)cc1Cl", "outcome": "inactive"}, {"compound": "CC(C)C(=O)OCC(C)(C)C(O)C(C)C", "note": "(centres undefined)", "outcome": "inactive"}, {"compound": "COC(=O)CC[C@H](N)C(=O)O", "outcome": "inactive"}, {"compound": "CC(=O)OCC1=C(C(=O)O)N2C(=O)[C@@H](NC(=O)Cc3ccccc3)[C@H]2SC1", "outcome": "inactive"}, {"compound": "FC(F)(F)c1ccccc1-n1ccnc1", "outcome": "inactive"}, {"compound": "CN1CCN(c2cc3c(cc2F)c(=O)c(C(=O)O)cn3-c2ccc(F)cc2)CC1", "outcome": "inactive"}, {"compound": "CC1(C)S[C@@H]2[C@H](NC(=O)[C@@H](NC(=O)N3CCNC3=O)c3ccccc3)C(=O)N2[C@H]1C(=O)O", "outcome": "inactive"}, {"compound": "CCN(CCO)CCCC(C)Nc1ccnc2cc(Cl)ccc12", "note": "(centres undefined)", "outcome": "inactive"}, {"compound": "COCc1ccc(COC)cc1", "outcome": "inactive"}, {"compound": "O=C(c1ccc(Cl)cc1)c1ccc(Cl)cc1", "outcome": "inactive"}, {"compound": "CC(=O)Nc1ccc(OCC(O)CNC(C)C)cc1", "note": "(centres undefined)", "outcome": "inactive"}, {"compound": "CC(C)c1ccccc1C(C)C", "outcome": "inactive"}, {"compound": "C[C@@H](c1ncncc1F)[C@](O)(Cn1cncn1)c1ccc(F)cc1F", "outcome": "inactive"}, {"compound": "CC(C)(C)c1nnc(NS(=O)(=O)c2ccccc2)s1", "outcome": "inactive"}, {"compound": "CCN(CC)CC(=O)Nc1c(C)cccc1C", "outcome": "inactive"}, {"compound": "CC(C)(C)NSc1nc2ccccc2s1", "outcome": "inactive"}, {"compound": "Nc1cccc2c(=O)[nH][nH]c(=O)c12", "outcome": "inactive"}, {"compound": "Cc1ccccc1N1C(=O)c2cc(S(N)(=O)=O)c(Cl)cc2NC1C", "note": "(centres undefined)", "outcome": "inactive"}, {"compound": "CC(=O)OCC(=O)[C@@]1(O)[C@H](C)C[C@H]2[C@@H]3C[C@H](F)C4=CC(=O)C=C[C@]4(C)[C@H]3[C@@H](O)C[C@@]21C", "outcome": "inactive"}, {"compound": "COCCOC(=O)CC#N", "outcome": "inactive"}]}, {"system": "not listed separately", "assay": "TOX21_p53_BLA_p4_viability: Viability Assessment in the Tox21 HCT-116 p53 Agonism Beta-lactamase Assay, Phase 4 (AID 2283597);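 further: hits lower the luminescence signal meaning cytotoxicity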", "outline": "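We seeded HCT116 p53 reporter cells at 4000/well and waited 5 h. We then added compounds in DMSO at a 217-fold dilution and incubated for 16 h. Viability was read as CellTiter-Glo luminescence after 30 min at RT.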", "values": [{"compound": "Cc1cccc(C)c1NC(=O)NC1=CCCN1C", "outcome": "inactive"}, {"compound": "O=C(Oc1ccccc1C(=O)O)c1ccccc1O", "outcome": "inactive"}, {"compound": "NCC1CCC(C(=O)Oc2ccc(CCC(=O)O)cc2)CC1", "note": "(centres undefined)", "outcome": "inactive"}, {"compound": "CC1(C)O[C@@H]2C[C@H]3[C@@H]4CCC5=CC(=O)CC[C@]5(C)[C@@]4(F)[C@@H](O)C[C@]3(C)[C@]2(C(=O)CCl)O1", "outcome": "inactive"}, {"compound": "COc1cc(C(=O)N2CCCCCCC2)cc(OC)c1OC", "outcome": "inactive"}, {"compound": "CC(=O)OCC1=C(C(=O)O)N2C(=O)[C@@H](NC(=O)Cc3ccccc3)[C@H]2SC1", "outcome": "inactive"}, {"compound": "COCc1ccc(COC)cc1", "outcome": "inactive"}, {"compound": "O=C(c1ccc(Cl)cc1)c1ccc(Cl)cc1", "outcome": "inactive"}, {"compound": "C[C@@H](c1ncncc1F)[C@](O)(Cn1cncn1)c1ccc(F)cc1F", "outcome": "inactive"}, {"compound": "CC(C)(C)NSc1nc2ccccc2s1", "outcome": "inactive"}, {"compound": "Cc1ccccc1N1C(=O)c2cc(S(N)(=O)=O)c(Cl)cc2NC1C", "note": "(centres undefined)", "outcome": "inactive"}, {"compound": "CC(=O)OCC(=O)[C@@]1(O)[C@H](C)C[C@H]2[C@@H]3C[C@H](F)C4=CC(=O)C=C[C@]4(C)[C@H]3[C@@H](O)C[C@@]21C", "outcome": "inactive"}]}, {"target": "Cellular tumor antigen p53 (Homo sapiens) (UniProt P04637)", "sequence (P04637 whole entry, looked up)": "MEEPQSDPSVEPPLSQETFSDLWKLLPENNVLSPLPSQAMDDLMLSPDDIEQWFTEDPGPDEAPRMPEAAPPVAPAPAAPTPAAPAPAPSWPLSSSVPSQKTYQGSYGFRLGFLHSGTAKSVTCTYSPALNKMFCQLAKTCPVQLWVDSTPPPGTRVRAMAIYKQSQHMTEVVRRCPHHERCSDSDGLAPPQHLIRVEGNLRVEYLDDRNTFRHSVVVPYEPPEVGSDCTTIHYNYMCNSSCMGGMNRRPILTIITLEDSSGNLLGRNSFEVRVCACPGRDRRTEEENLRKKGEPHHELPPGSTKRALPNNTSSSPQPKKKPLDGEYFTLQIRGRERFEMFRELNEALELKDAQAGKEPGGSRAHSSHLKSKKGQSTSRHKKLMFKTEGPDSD", "assay": "TOX21_p53_BLA_p5_ratio: Tox21 HCT-116 p53 Agonism Beta-lactamase Assay, Ratio, Phase 5 (AID 2283599)", "outline": "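HCT-116 p53-bla cells (4000/well) plated 5 h, dosed with compound (217-fold DMSO dilution) for 16 h at 37 C; CCF4-AM substrate 2 h at room temperature. Activity is the 460/530 nm emission ratio (405 nm excitation), fitted in gain-of-signal direction versus DMSO.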", "values": [{"compound": "Nc1cc(C(=O)O)c(O)c(S(=O)(=O)O)c1", "outcome": "inactive"}, {"compound": "N[C@@H](C(=O)N[C@@H]1C(=O)N2C(C(=O)O)=C(Cl)CC[C@H]12)c1ccccc1", "outcome": "inactive"}, {"compound": "Cc1scc2c1N(C(=O)CN1CCN(C)CC1)c1ccccc1NC2=O", "outcome": "inactive"}, {"compound": "NC(CO)C(=O)NNCc1ccc(O)c(O)c1O", "note": "(centres undefined)", "outcome": "inactive"}, {"compound": "Oc1ccc(C(O)CNCCCCCCNCC(O)c2ccc(O)c(O)c2)cc1O", "note": "(centres undefined)", "outcome": "inactive"}, {"compound": "C=CCCCCCC", "outcome": "inactive"}, {"compound": "O=C1c2ccccc2C(=O)N1CO", "outcome": "inactive"}, {"compound": "CCN1CCCC1CNC(=O)c1cc(S(N)(=O)=O)ccc1OC", "note": "(centres undefined)", "outcome": "inactive"}, {"compound": "CN(C)CCC(O)(c1ccccc1)c1ccccc1Cl", "note": "(centres undefined)", "outcome": "inactive"}, {"compound": "Cc1cc(N)c(S(=O)(=O)O)cc1Cl", "outcome": "inactive"}, {"compound": "CC(C)C(=O)OCC(C)(C)C(O)C(C)C", "note": "(centres undefined)", "outcome": "inactive"}, {"compound": "COC(=O)CC[C@H](N)C(=O)O", "outcome": "inactive"}, {"compound": "FC(F)(F)c1ccccc1-n1ccnc1", "outcome": "inactive"}, {"compound": "CN1CCN(c2cc3c(cc2F)c(=O)c(C(=O)O)cn3-c2ccc(F)cc2)CC1", "outcome": "inactive"}, {"compound": "CC1(C)S[C@@H]2[C@H](NC(=O)[C@@H](NC(=O)N3CCNC3=O)c3ccccc3)C(=O)N2[C@H]1C(=O)O", "outcome": "inactive"}, {"compound": "CCN(CCO)CCCC(C)Nc1ccnc2cc(Cl)ccc12", "note": "(centres undefined)", "outcome": "inactive"}, {"compound": "CC(=O)Nc1ccc(OCC(O)CNC(C)C)cc1", "note": "(centres undefined)", "outcome": "inactive"}, {"compound": "CC(C)c1ccccc1C(C)C", "AC50": "67 µM (active)"}, {"compound": "CC(C)(C)c1nnc(NS(=O)(=O)c2ccccc2)s1", "outcome": "inactive"}, {"compound": "CCN(CC)CC(=O)Nc1c(C)cccc1C", "outcome": "inactive"}, {"compound": "Nc1cccc2c(=O)[nH][nH]c(=O)c12", "outcome": "inactive"}, {"compound": "COCCOC(=O)CC#N", "outcome": "inactive"}]}]}
